The source of these data is PubChem BioAssay (Tox21).

The structures appear in SMILES notation. Unmarked numbers belong to inactive results. Inconclusive results are not listed. Calls of active or inactive are those of the source. Unless noted, the call rests on the fitted dose curve; in most records, active means well fitted curve in the direction sought with a large enough effect in the repeat runs; inconclusive means weak or mixed curves; inactive means no such curve, though single readings can be large; an effect the other way counts as inactive or inconclusive.

The target in test [1] is Thyrotropin receptor (Homo sapiens) (UniProt P16473). Kind of test: qHTS assay to identify small molecule antagonists of the thyroid stimulating hormone receptor (TSHR) signaling pathway (AID 1259385; calls by dose curve; further: nearly all actives have a fitted effect of over 20% in size). Put shortly:
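Antagonist mode: compound-treated TSHR-expressing HEK293 cells were stimulated with 1.5 ng/mL TSH (final) in presence of Ro20-1724 for 30 min at RT. HTRF cAMP detection after 1 h; each compound tested at 15 concentrations, triplicate.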
For orientation: Quantitative high-throughput screening tests each substance at several concentrations.

Test [2] in a line: qHTS assay to identify small molecule agonists of the estrogen receptor alpha (ER-alpha) signaling pathway in the presence of an antagonist - cell viability counter screen (AID 1259386).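 Further: series mostly up to about 92 µM; cells exposed to compounds for 22 h at 37 °C before the viability read; nearly all actives have a fitted effect of over 30% in size.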 In short, it runs like this: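 Viability counter screen using VM7Luc4E2 (full-length ER-alpha, four ERE-luciferase). The cells were treated with compounds alongside ICI-182,780 10.0nM for 22hr, and live-cell protease fluorescence was quantified with CellTiter-Fluor.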

Test [3] is described as follows: qHTS assay to identify small molecule antagonists of the progesterone receptor (PR) signaling pathway - cell viability counter screen (AID 1346798). Further: nearly all actives have a fitted effect of over 50% in size. Further: potency means the concentration at half of the fitted maximal effect. On activity change, negative = cytotoxicity: series mostly up to about 92 µM. In short, it runs like this:
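Same-well multiplex: after 16 hr at 37C with compound and R5020 stimulation, HEK293T cells carrying a UAS-bla reporter received LiveBLAzer substrate (2 hr RT), then CellTiter-Glo (30 min RT) for luminescent viability.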

A short description of test [4]: qHTS assay to identify small molecule agonists of the progesterone receptor (PR) signaling pathway - cell viability counter screen (AID 1346799; calls by dose curve; further: nearly all actives have a fitted effect of over 45% in size). In short, it runs like this: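 Counter screen for cytotoxicity: compound-treated PR-UAS-bla HEK293T cells (16 hr, 37C, 5% CO2) were assayed with CellTiter-Glo, luminescence measured after 30 min at room temperature.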
The nature of test [5]: qHTS assay to identify small molecule antagonists of the TGF-beta/Smad signaling pathway - cell viability counter screen (AID 1346824). Further: nearly all actives have a fitted effect of over 50% in size. Put shortly:
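Cytotoxicity counter-screen run in the same wells as the beta-lactamase Smad reporter read: CellTiter-Glo luminescence after 30 min at room temperature. HEK 293T SBE-bla cells had 5 hr compound exposure at 37 C with TGF-beta1 (0.25 ng/mL stock).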

The nature of test [6]: qHTS assay to identify small molecule agonists of the TGF-beta/Smad signaling pathway - cell viability counter screen (AID 1346829). Further: top concentration of the series differs between compounds; nearly all actives have a fitted effect of over 45% in size. In short, it runs like this: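 Here the cytotoxicity of library compounds is measured in SBE-bla HEK 293T cells treated for 5 hr, using CellTiter-Glo added to wells already read for the beta-lactamase reporter.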
The target of test [7] is Progesterone receptor (Homo sapiens) (UniProt P06401). Kind of test: qHTS assay to identify small molecule antagonists of the progesterone receptor (PR) signaling pathway (AID 1346795; active means well fitted inhibition curve with a large enough effect in the signal ratio in the repeat runs, not every such curve was filed as active; the % refers to the signal ratio; further: potency means the concentration at half of the fitted maximal effect). In short, it runs like this: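 HEK293T PR-UAS-bla reporter cells in charcoal-stripped serum (2%) received compound after a 6 hr settling period, followed by R5020 agonist at 1 nM final; 16 hr incubation preceded the FRET substrate step and fluorescence measurement.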

Test [8] is described as follows: qHTS assay to identify small molecule agonists of the TGF-beta/Smad signaling pathway (AID 1346859; active means well fitted activation curve with a large enough effect in the signal ratio in the repeat runs, not every such curve was filed as active; the % refers to the signal ratio; further: series mostly up to about 77 µM). In short, it runs like this: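 Smad-responsive beta-lactamase reporter cells (HEK 293T) received compounds from DMSO stocks after overnight attachment, were incubated 5 hr, then treated 2 hr with FRET substrate before dual-emission fluorescence measurement (405 nm excitation).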

Test [9] concerns the target Thyrotropin-releasing hormone receptor (Homo sapiens) (UniProt P34981). Nature of the test: qHTS assay to identify small molecule antagonists of the thyrotropin-releasing hormone receptor (TRHR) signaling pathway (AID 1346877; active means well fitted inhibition curve with a large enough effect in the repeat runs, not every such curve was filed as active; further: series mostly up to about 51 µM). In short, it runs like this:
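Following an 18 h incubation at 37 °C and a 2 h calcium dye load, TRHR-HEK293 cells were exposed to compound (5 min, room temperature) and challenged with TRH, 1 nM final.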

The target of test [10] is Progesterone receptor (Homo sapiens) (UniProt P06401). Kind of test: qHTS assay to identify small molecule agonists of the progesterone receptor (PR) signaling pathway (AID 1346784; calls by dose curve; further: nearly all actives have a fitted effect of over 30% in size). In short, it runs like this: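 Agonist mode, quantitative HTS format in a HEK 293T line expressing a UAS-controlled beta-lactamase reporter; 16 hr compound exposure at 37C in 2% charcoal-stripped FBS, then LiveBLAzer B/G FRET fluorescence.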
On the % scale 0 is the no-effect control and ±100 the full control effect.

Chain of Thyrotropin receptor (Homo sapiens) (P16473 whole entry, looked up): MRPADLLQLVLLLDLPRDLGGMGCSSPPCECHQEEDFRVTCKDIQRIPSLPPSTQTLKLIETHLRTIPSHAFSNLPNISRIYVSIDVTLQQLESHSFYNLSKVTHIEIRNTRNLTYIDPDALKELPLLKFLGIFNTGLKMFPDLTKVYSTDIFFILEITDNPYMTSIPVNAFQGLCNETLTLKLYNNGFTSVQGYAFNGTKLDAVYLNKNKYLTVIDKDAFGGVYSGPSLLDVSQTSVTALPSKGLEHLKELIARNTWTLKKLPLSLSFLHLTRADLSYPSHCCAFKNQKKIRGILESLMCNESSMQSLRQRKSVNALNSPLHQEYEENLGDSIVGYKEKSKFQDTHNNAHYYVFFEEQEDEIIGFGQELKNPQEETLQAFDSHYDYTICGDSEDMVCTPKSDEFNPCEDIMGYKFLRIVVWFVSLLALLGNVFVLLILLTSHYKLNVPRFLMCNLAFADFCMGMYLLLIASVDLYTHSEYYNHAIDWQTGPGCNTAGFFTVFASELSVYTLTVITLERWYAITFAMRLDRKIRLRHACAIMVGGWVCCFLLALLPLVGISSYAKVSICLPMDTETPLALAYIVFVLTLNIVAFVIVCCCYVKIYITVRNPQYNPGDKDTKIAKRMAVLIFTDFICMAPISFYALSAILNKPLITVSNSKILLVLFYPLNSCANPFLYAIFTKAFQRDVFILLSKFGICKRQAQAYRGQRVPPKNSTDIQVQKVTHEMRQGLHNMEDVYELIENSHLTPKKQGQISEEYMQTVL
Chain of Progesterone receptor (Homo sapiens) (P06401 whole entry, looked up): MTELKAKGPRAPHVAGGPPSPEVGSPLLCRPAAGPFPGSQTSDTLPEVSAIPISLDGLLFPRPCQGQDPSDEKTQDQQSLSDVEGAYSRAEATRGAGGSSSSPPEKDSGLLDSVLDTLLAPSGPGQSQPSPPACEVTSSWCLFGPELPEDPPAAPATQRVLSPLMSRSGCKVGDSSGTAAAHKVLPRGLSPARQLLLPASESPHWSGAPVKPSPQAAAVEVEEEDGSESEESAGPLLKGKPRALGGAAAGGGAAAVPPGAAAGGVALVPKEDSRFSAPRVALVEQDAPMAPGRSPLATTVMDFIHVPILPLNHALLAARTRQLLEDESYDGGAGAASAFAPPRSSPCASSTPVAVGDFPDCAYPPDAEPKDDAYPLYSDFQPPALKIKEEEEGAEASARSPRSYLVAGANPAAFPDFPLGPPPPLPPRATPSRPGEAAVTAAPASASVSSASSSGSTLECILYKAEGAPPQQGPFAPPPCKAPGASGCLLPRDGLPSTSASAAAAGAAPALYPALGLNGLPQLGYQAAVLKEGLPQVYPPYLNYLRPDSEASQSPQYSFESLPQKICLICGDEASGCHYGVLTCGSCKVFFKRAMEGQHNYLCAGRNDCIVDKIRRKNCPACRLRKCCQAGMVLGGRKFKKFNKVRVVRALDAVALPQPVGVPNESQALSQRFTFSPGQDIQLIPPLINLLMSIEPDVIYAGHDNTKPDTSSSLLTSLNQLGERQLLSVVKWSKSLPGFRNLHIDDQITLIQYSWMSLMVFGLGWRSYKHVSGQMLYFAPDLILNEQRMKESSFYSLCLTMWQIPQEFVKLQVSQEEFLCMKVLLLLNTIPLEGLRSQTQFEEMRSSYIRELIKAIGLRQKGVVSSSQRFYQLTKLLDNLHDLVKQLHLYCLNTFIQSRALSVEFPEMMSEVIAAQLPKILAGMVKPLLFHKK
Chain of Thyrotropin-releasing hormone receptor (Homo sapiens) (P34981 whole entry, looked up): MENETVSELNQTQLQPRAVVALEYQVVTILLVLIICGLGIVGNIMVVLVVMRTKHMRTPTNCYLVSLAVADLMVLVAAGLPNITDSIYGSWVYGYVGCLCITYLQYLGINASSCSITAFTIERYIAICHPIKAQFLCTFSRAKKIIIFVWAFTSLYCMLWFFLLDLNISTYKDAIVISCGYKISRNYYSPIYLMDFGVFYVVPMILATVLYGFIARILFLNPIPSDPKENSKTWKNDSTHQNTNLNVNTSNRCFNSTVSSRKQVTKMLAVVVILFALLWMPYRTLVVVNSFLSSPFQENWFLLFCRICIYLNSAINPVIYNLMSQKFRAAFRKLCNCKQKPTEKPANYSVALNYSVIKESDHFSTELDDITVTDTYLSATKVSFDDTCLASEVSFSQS

`CCCCNC(=S)NCCCC`: the Potency result in [1], in test [2] and in [4] was “inactive” each time. Besides, in test [3], the Potency is 9.69 µM (active). Further, the compound was called inactive in test [5] and in test [6].
Regarding `CCOC(=O)[C@H](CCc1ccccc1)N[C@@H](C)C(=O)N1Cc2cc(OC)c(OC)cc2C[C@H]1C(=O)O`, the Potency result in test [1], in [2], in test [7], in test [3] and in test [4] was “inactive” each time. Further, the result in [5], in test [6] and in test [8] was inactive.
For `CC(C)=CCC[C@](C)(O)[C@@H]1CC=C(C)CC1`, the Potency entry in test [1], in test [2], in test [7] and in [4] was “inactive” each time. In addition, the result in [5], in test [6] and in test [8] was inactive.
As for `OCC(CBr)(CBr)CBr`, the Potency result in test [1], in test [2] and in test [3] was “inactive” each time. Moreover, the Potency in test [7] was 34.2 µM (active). Further, the result in test [5], in test [6], in test [8] and in test [9] was inactive.
Consider `COc1cc(Cl)ccc1Cl`, for which the Potency entry in test [1], in [2], in [7], in test [3] and in test [4] was “inactive” throughout. The compound was classed as inactive in [5], in test [6], in test [8] and in test [9].
As for `ClC(Cl)Cl`, the Potency result in test [1], in test [2] and in [10] was “inactive” in each case. The outcome in [5], in [6] and in [8] was inactive.
For the compound `CC(CNC1CCCCC1)OC(=O)c1ccccc1` (stereo unspecified), the Potency result in [1], in test [2], in [7], in [3] and in test [4] was “inactive” in each case. Moreover, the call in test [6] and in test [9] was inactive.
Consider `CCCOc1ccc2c(c1)CC[C@@H]1[C@@H]2CC[C@]2(C)C(OC)CC[C@@H]12` (stereo partly specified), for which the Potency result in [1], in test [2] and in test [3] was “inactive” throughout. Besides, in [7], the Potency is 15 µM (active). The result in test [5], in test [6], in test [8] and in test [9] was inactive.
Take `C1CSCCS1`: the Potency entry in test [1], in test [2], in test [3] and in test [4] was “inactive” throughout. Moreover, the outcome in test [5], in test [6] and in [8] was inactive.
In the case of `CCCCCCC`, the Potency entry in [1], in [2] and in test [10] was “inactive” each time. The compound was called inactive in [6], in test [8] and in test [9].
With `CNCCC(Oc1ccccc1OC)c1ccccc1` (stereo unspecified), the Potency entry in test [1], in test [2], in test [7] and in test [3] was “inactive” each time. In addition, the compound was classed as inactive in [5] and in test [6].
For `O=Cc1ccc(F)c(Br)c1`, the Potency entry in test [1], in test [2], in test [7] and in test [4] was “inactive” throughout. Besides, the outcome in [5], in test [6], in test [8] and in test [9] was inactive.
As to `O=C1CCN(c2ccccc2)N1`, the Potency entry in test [1], in test [2], in test [7] and in test [4] was “inactive” each time. In addition, the compound was classed as inactive in test [5], in test [6], in test [8] and in [9].
Turning to `Nc1cccc(S(=O)(=O)O)c1`, the Potency entry in [1], in [2] and in [10] was “inactive” in each case. The outcome in test [5], in test [6] and in [8] was inactive.
In the case of `CCCCCCn1c(=O)c2c(ncn2C)n(C)c1=O`, the Potency entry in test [1], in test [2], in test [7], in test [3] and in test [4] was “inactive” throughout. The result in test [5], in test [6] and in test [8] was inactive.
As to `CCC(=O)Nc1ccc(O)cc1`, the Potency entry in [1], in test [2], in test [7], in [3] and in test [4] was “inactive” in each case. The result in [5], in test [6] and in test [8] was inactive.
`C=CC1CO1` (stereo unspecified): the Potency entry in test [1], in test [2], in [7], in [3] and in [4] was “inactive” each time. Further, the call in test [5], in test [6] and in test [8] was inactive.
As for `CCOC(=O)CS`, the Potency entry in test [1], in test [2], in test [7], in [3] and in [4] was “inactive” each time. In addition, the compound was classed as inactive in [5], in test [6], in [8] and in [9].
Regarding `COC(=O)c1ccc2cc(C(=O)OC)ccc2c1`, the activity change, negative = inhibition in test [1] is -1.02% [at 19 µM]; in [7], -25.1% [at 18.9 µM]. The results for the activity change, negative = cytotoxicity in test [2], in [4] and in [6] were -3.99% [at 19 µM], -2.9% [at 19 µM] and 8.9% [at 15.8 µM], respectively. In addition, the Potency result in [3] is “inactive”. For the same compound, the viability change, negative = cytotoxic in test [5] was 0.743% [at 15.8 µM]. Further, the activation in test [8] is 0.192% [at 15.8 µM].
With `CCc1cc2cc(OC)c(OC)cc2c(Cc2ccccc2)n1`, the Potency result in [1], in [2] and in test [3] was “inactive” in each case. Further, the Potency in test [7] is 16.8 µM (active). Also, the compound was classed as inactive in test [5], in test [6] and in [8].
Turning to `N#Cc1ccc(C(c2ccc(C#N)cc2)n2cncn2)cc1`, the Potency entry in [1], in test [2], in [7] and in [3] was “inactive” throughout. Also, the result in test [6], in test [8] and in test [9] was inactive.
In the case of `Cc1nnc(SCC2=C(C(=O)O)N3C(=O)[C@@H](NC(=O)Cn4cnnn4)[C@H]3SC2)s1`, the Potency entry in [1], in test [2], in [7], in [3] and in test [4] was “inactive” each time. Further, the outcome in test [6], in [8] and in test [9] was inactive.
For `CN1CCN(c2c(F)cc3c(=O)c(C(=O)O)cn4c3c2SCC4)CC1`, the Potency entry in [1], in [2], in [7], in test [3] and in test [4] was “inactive” throughout. Moreover, the call in [5], in test [6] and in test [9] was inactive.
As for `CCN(CC)CC1CCCCN1CC(=O)N1c2ccccc2C(=O)Nc2cccnc21` (stereo unspecified), the Potency result in test [1], in [2], in test [7], in [3] and in test [4] was “inactive” each time. Moreover, the outcome in [5], in test [6] and in test [8] was inactive.
Regarding `Cc1cc(NS(=O)(=O)c2ccc(N)cc2)nc(C)n1`, the Potency result in test [1], in [2], in [7], in test [3] and in test [4] was “inactive” throughout. In addition, the compound was called inactive in test [5], in test [6] and in test [8].
For the compound `Cc1ccc(C)c(N)c1`, the Potency result in test [1], in test [2], in test [7], in [3] and in test [4] was “inactive” throughout. For the same compound, the result in test [5], in [6], in test [8] and in test [9] was inactive.
